Test results as given in paper PMC4336329 (PLoS ONE, 2015).
About 14,000 (4.5%) of roughly 310,000 compounds showed an effect of 50% or more. The effect is printed as a negative number. For the sample, strong results were picked, then their nearest neighbours and some compounds at random.

What follows are molecules tested against human ether-à-go-go-related gene (hERG) potassium channel (human, UniProt Q12809) (assay: primary screen, population patch clamp on CHO cells stably expressing hERG; higher = less effect of the substance).
Chain of human ether-à-go-go-related gene (hERG) potassium channel (Q12809 whole entry, looked up): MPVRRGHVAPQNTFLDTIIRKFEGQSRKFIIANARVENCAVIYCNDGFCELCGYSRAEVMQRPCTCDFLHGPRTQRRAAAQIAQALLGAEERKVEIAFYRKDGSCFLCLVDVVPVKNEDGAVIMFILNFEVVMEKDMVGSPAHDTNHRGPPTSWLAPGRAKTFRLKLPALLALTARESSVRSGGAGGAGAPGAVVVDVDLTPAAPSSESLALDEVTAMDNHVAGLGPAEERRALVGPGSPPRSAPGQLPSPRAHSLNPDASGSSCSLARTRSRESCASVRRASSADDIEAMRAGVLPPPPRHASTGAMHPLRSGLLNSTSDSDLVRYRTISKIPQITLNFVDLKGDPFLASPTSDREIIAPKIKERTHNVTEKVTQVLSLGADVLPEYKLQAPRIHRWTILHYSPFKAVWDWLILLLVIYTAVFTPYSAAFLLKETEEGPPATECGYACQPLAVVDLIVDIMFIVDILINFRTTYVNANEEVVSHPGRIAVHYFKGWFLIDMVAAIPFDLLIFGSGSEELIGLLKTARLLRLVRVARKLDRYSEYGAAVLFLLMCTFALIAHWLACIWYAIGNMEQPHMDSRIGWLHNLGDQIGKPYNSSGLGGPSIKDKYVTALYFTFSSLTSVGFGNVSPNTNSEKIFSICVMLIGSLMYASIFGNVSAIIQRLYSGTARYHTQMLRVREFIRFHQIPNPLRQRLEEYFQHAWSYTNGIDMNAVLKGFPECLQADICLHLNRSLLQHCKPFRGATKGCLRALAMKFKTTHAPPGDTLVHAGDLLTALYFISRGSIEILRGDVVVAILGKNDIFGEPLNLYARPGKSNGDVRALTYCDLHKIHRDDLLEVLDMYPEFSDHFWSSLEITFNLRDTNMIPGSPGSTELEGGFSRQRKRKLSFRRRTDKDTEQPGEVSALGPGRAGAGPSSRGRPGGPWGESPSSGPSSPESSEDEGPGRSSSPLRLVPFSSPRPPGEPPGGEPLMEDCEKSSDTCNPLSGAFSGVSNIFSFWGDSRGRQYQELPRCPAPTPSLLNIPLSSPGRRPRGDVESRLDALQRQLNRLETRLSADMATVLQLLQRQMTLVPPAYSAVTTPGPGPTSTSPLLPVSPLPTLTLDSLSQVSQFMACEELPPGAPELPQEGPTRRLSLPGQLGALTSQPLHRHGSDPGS
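Further: peak tail current of the secondary pulse compared with the same well before compound.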

Going from O=C(NCC1CCN(Cc2ccccc2F)CC1)Nc1cccc(Br)c1 to Cc1ccc(C)c(CN2CCC(CNC(=O)Nc3ccc(Br)cc3F)CC2)c1, the “hERG current change (%, negative = inhibition) at 10uM” value falls from -43.2% to -73.4%.

First: Cc1cc(C)cc(NC(=O)NCC2CCN(Cc3cc(C)ccc3C)CC2)c1
Second: Cc1ccc(C)c(CN2CCC(CNC(=O)Nc3ccc(C)c(C)c3)CC2)c1
The “hERG current change (%, negative = inhibition) at 10uM” value of the first is higher: -51% for the first, -74.3% for the second.

First: COc1cc(NC(=O)NCC2CCN(Cc3ccccc3C)CC2)cc(OC)c1OC
Second: Cc1ccc(C)c(CN2CCC(CNC(=O)Nc3ccc(C)c(F)c3)CC2)c1
The “hERG current change (%, negative = inhibition) at 10uM” value of the first is higher: -2.71% for the first, -27.5% for the second.

First: COc1ccc(N2CCC(CNC(=O)Nc3ccc(C)c(C)c3)C2)cc1 (stereo not shown)
Second: COCc1ccc(C(=O)N2CCCC(Nc3ccc(C(C)C)cc3)C2)o1 (stereo not shown)
The “hERG current change (%, negative = inhibition) at 10uM” value of the first is higher: 11.4% for the first, -0.274% for the second.

Going from O=C(NCCN1CCCCC1)c1cc(Cl)ccc1Cl to S=C(Nc1ccc(Cl)cc1Cl)N1CCOCC1, the “hERG current change (%, negative = inhibition) at 10uM” value rises from 1.65% to 11.1%.

Going from O=[N+]([O-])c1cc(C(F)(F)F)cc([N+](=O)[O-])c1NCCCNc1ccc([N+](=O)[O-])c2cccnc12 to Cc1cc(-n2c(C)cc(C(=O)COc3ccccc3[N+](=O)[O-])c2C)no1, the “hERG current change (%, negative = inhibition) at 10uM” value falls from 14.4% to -4.91%.

First: O=C(Nc1ccc(S(=O)(=O)NCc2ccco2)cc1)c1ccc(F)cc1
Second: CCOc1ccccc1NC(=O)c1ccc(S(=O)(=O)N2CCOCC2)cc1
The “hERG current change (%, negative = inhibition) at 10uM” value of the first is lower: -4.23% for the first, -2.46% for the second.

First: COc1ccc(CNC(=O)COC(=O)c2cc(-c3ccc(Cl)s3)nc3ccccc23)cc1
Second: COc1cccc(CNC(=O)COC(=O)c2cc(Br)c(Br)s2)c1
The “hERG current change (%, negative = inhibition) at 10uM” value of the first is lower: 1.05% for the first, 14.8% for the second.

First: CCOc1ccc(CNn2nnnc2N)cc1
Second: CCOC(=O)c1ccc(CN2Cc3ccccc3C2=O)cc1
The “hERG current change (%, negative = inhibition) at 10uM” value of the first is lower: -6.35% for the first, 2.17% for the second.

Going from O=C(COc1ncnc2ccccc12)NCCc1ccc(F)cc1 to O=C(C1CCN(Cc2ccc(F)cc2)CC1)N(CCO)Cc1ccccc1, the “hERG current change (%, negative = inhibition) at 10uM” value falls from -6.11% to -10.6%.

Compared with Cc1nc2ccc(NC(=O)Cc3cccc(F)c3)cc2s1, COc1ccc(CC(=O)N/N=C/c2cc([N+](=O)[O-])cc(Br)c2O)cc1 is higher in “hERG current change (%, negative = inhibition) at 10uM” value: 2.56% for the first, 6.88% for the second.

Compared with COCCNC(=O)C(c1ccc(F)cc1)N(CCOC)C(=O)CCC(=O)Nc1nccs1 (stereo not shown), O=C(CCNC(=O)c1ccc([N+](=O)[O-])cc1)Nc1nccs1 is higher in “hERG current change (%, negative = inhibition) at 10uM” value: 0.0239% for the first, 1.93% for the second.

First: O=C1CC2(CCCCC2)Oc2ccc(O)cc21
Second: CCCOc1ccccc1/C=C1\SC(N2CCCCC2)=NC1=O
The “hERG current change (%, negative = inhibition) at 10uM” value of the first is higher: -11.8% for the first, -12.3% for the second.

First: O=C1c2ccccc2C(=O)N1c1ccc(S(=O)(=O)N2CCCCC2)cc1
Second: N=C1c2ccccc2CN1c1ccc(S(=O)(=O)N2CCCCC2)cc1
The “hERG current change (%, negative = inhibition) at 10uM” value of the first is higher: 15.4% for the first, -62.5% for the second.

Compared with CCN(CC)S(=O)(=O)c1ccc(N2Cc3ccccc3C2=N)cc1, CCOC(=O)c1ccc(N2Cc3ccccc3C2=N)cc1 is lower in “hERG current change (%, negative = inhibition) at 10uM” value: -40.5% for the first, -61.3% for the second.

Going from CCOC(=O)c1ccc(N2C(=O)Cc3ccccc3C2=O)cc1 to O=C(O)c1cccc(N2C(=O)Nc3ccccc3N2O)c1, the “hERG current change (%, negative = inhibition) at 10uM” value falls from 20.9% to 10.2%.

Going from CN1CCN(NC(=O)c2cc(-c3cccc(Cl)c3)nc3ccccc23)CC1 to O=C(O)c1cccc2c(-c3ccccc3)c(-c3ccccc3)[nH]c12, the “hERG current change (%, negative = inhibition) at 10uM” value rises from -35.9% to 18.5%.

First: O=S(=O)(N1CCCCC1)N1CCN(c2ccc(F)cc2)CC1
Second: CC(NS(C)(=O)=O)C(c1cccs1)N1CCN(c2ccc(F)cc2)CC1 (stereo not shown)
The “hERG current change (%, negative = inhibition) at 10uM” value of the first is lower: -35.9% for the first, -11.4% for the second.

Compared with CCN1C(=O)NC(=O)/C(=C\c2ccc(N3CCOCC3)cc2OC)C1=O, COc1ccc(N=C2SC(CC(=O)Nc3ccccc3)C(=O)N2CCN2CCOCC2)cc1 (stereo not shown) is lower in “hERG current change (%, negative = inhibition) at 10uM” value: 13.7% for the first, -23.1% for the second.

First: COc1ccc(CCNC(=O)C(C)OC(=O)c2nsc(Cl)c2Cl)cc1OC (stereo not shown)
Second: CC(OC(=O)c1nsc(Cl)c1Cl)C(=O)NCCc1ccccc1 (stereo not shown)
The “hERG current change (%, negative = inhibition) at 10uM” value of the first is higher: 12.4% for the first, -65.4% for the second.

Going from CCC(OC(=O)c1nsc(Cl)c1Cl)C(=O)NCCc1ccccc1 (stereo not shown) to Cc1cc(OCC(=O)Nc2cnn(CCCC(=O)O)c2)ccc1Cl, the “hERG current change (%, negative = inhibition) at 10uM” value rises from 16% to 18%.

Compared with CCOC(=O)/C=C1\CN(Cc2cc(OC)c(OC)c(OC)c2)S(=O)(=O)c2ccc(C(F)(F)F)cc21, COc1ccc(C2=NC(=O)/C(=C\c3cc(OC)c(OC)c(OC)c3)O2)cc1 is higher in “hERG current change (%, negative = inhibition) at 10uM” value: -11.3% for the first, 8.26% for the second.

Compared with CCn1nc(NS(=O)(=O)c2ccccc2)c2cc3cccc(C)c3nc21, CCCn1c(=N)c(S(=O)(=O)c2ccccc2)cc2c(=O)n3cccc(C)c3nc21 is lower in “hERG current change (%, negative = inhibition) at 10uM” value: 6.7% for the first, 0.577% for the second.

First: CCN(Cc1ccccc1)C1CCN(Cc2ccc(SC)cc2)CC1.O=C(O)C(=O)O
Second: CCN(Cc1ccccc1)C(=O)C1CCN(Cc2ccc(SC)cc2)CC1.O=C(O)C(=O)O
The “hERG current change (%, negative = inhibition) at 10uM” value of the first is higher: -69.3% for the first, -71.8% for the second.

First: CCN(CC)C(=O)C1CCCN(Cc2ccc(N(C)C)cc2)C1 (stereo not shown)
Second: CCN(CC)C(=O)C1CCN(Cc2ccc(Br)cc2)CC1.O=C(O)C(=O)O
The “hERG current change (%, negative = inhibition) at 10uM” value of the first is higher: -12.5% for the first, -51.4% for the second.

First: CSc1ccc(CN2CCC(N3CC(C)OC(C)C3)CC2)cc1.O=C(O)C(=O)O (stereo not shown)
Second: CSc1ccc(CN2CCN(S(=O)(=O)Cc3ccccc3)CC2)cc1
The “hERG current change (%, negative = inhibition) at 10uM” value of the first is lower: -20.5% for the first, 1.28% for the second.

Going from CCN(CC)C(=O)C1CCN(Cc2ccc(OCc3ccccc3)c(OC)c2)CC1.O=C(O)C(=O)O to CCN(Cc1ccccc1)C(=O)C1CCN(Cc2ccc(OC)c(OC)c2OC)CC1.O=C(O)C(=O)O, the “hERG current change (%, negative = inhibition) at 10uM” value falls from -32% to -43.4%.

Going from CCCC(C)C(=O)Nc1nc(C)c(-c2csc(Nc3ccccc3OC)n2)s1 (stereo not shown) to COc1cc(/C=C2\C(=N)N3N=C(C)SC3=NC2=O)cc(OC)c1OCCOc1ccccc1C, the “hERG current change (%, negative = inhibition) at 10uM” value rises from 14.5% to 30.7%.

First: CC(=O)CCn1cnc([N+](=O)[O-])n1
Second: CCCn1c(N)c(Sc2ccc([N+](=O)[O-])cc2)c(=O)n(CCC)c1=O
The “hERG current change (%, negative = inhibition) at 10uM” value of the first is higher: 23% for the first, -83.8% for the second.

Compared with O=C(O)CC1SC(N/N=C/c2ccc(Br)cc2)NC1=O (stereo not shown), CC(=O)c1c(C)[nH]c(C(=O)OCc2cc(=O)n3cc(Br)ccc3n2)c1C is lower in “hERG current change (%, negative = inhibition) at 10uM” value: 6.6% for the first, -3.69% for the second.

First: Cc1ccc(C2=NN(CC(=O)NCc3ccccn3)C(=O)CC2)cc1
Second: Cc1cccn2cc(-c3ccc(F)cc3)nc12
The “hERG current change (%, negative = inhibition) at 10uM” value of the first is higher: -11.6% for the first, -14.1% for the second.

Going from Cc1cc(=O)oc2cc(OCC(=O)Nc3ccccc3C(=O)O)ccc12 to CN(CC(=O)Nc1ccccc1Cl)C(=O)COC(=O)C1CCN(c2ccc(C(F)(F)F)cn2)CC1, the “hERG current change (%, negative = inhibition) at 10uM” value falls from 11.6% to -29.8%.

Going from CCCCn1c(N)c(Sc2ccc(C)cc2)c(=O)[nH]c1=O to CCCCn1c(N)c(Sc2ccc([N+](=O)[O-])cc2)c(=O)[nH]c1=O, the “hERG current change (%, negative = inhibition) at 10uM” value falls from 2% to -79.5%.

Going from CCCn1c(N)c(Sc2ccc(C)cc2)c(=O)n(CCC)c1=O to CCCn1c(N)c(Sc2ccc(Cl)cc2)c(=O)n(CCC)c1=O, the “hERG current change (%, negative = inhibition) at 10uM” value falls from -14.3% to -43.3%.

Compared with COCCn1c(N)c(Sc2ccc([N+](=O)[O-])cc2)c(=O)[nH]c1=O, N#Cc1ccccc1COC(=O)CCC(=O)c1cccs1 is higher in “hERG current change (%, negative = inhibition) at 10uM” value: -46.5% for the first, -4.58% for the second.

First: Cn1c(SCc2ccccc2Cl)nc(C(F)(F)F)cc1=O
Second: Cc1cccn2c(=O)c3cc(S(=O)(=O)c4ccccc4)c(=N)n(Cc4ccc(F)cc4)c3nc12
The “hERG current change (%, negative = inhibition) at 10uM” value of the first is lower: 1.65% for the first, 24.7% for the second.

Compared with Cc1cc(OCCOCCN(C)CCO)cc(C)c1Cl, Cc1ccc(-c2nc(CN(C)Cc3ccc4nccnc4c3)c(C)o2)s1 is higher in “hERG current change (%, negative = inhibition) at 10uM” value: -40.9% for the first, -10.3% for the second.

Compared with COc1ccc(-c2cn3cccc(C)c3n2)cc1F, COc1ccc(-c2cn3cccnc3n2)cc1F is higher in “hERG current change (%, negative = inhibition) at 10uM” value: -61.7% for the first, 12.2% for the second.

Compared with COc1cc(C(=O)COC(=O)C2CCN(c3ccc(C(F)(F)F)cn3)CC2)ccc1OC(F)F, O=C(COC(=O)C1CCN(c2ccc(C(F)(F)F)cn2)CC1)c1ccc(F)cc1 is higher in “hERG current change (%, negative = inhibition) at 10uM” value: -59.1% for the first, -0.831% for the second.

First: CCc1ccc(C(=O)COC(=O)C2CCN(c3ccc(C(F)(F)F)cn3)CC2)cc1
Second: Cc1ccc(NC(=O)COC(=O)C2CCN(c3ccc(C(F)(F)F)cn3)CC2)cc1
The “hERG current change (%, negative = inhibition) at 10uM” value of the first is lower: -18% for the first, -1.26% for the second.

Compared with CN(CC(=O)Nc1ccc(F)cc1)C(=O)COC(=O)C1CCN(c2ccc(C(F)(F)F)cn2)CC1, O=C(CC1SC(=Nc2ccc(OC(F)F)cc2)N(CCN2CCOCC2)C1=O)Nc1ccc(F)cc1F (stereo not shown) is lower in “hERG current change (%, negative = inhibition) at 10uM” value: -65.5% for the first, -82.9% for the second.

First: CC(=O)N1CCN(C23CC4CC(CC(C4)C2)C3)CC1
Second: CCCC#CCN1CCN(C23CC4CC(CC(C4)C2)C3)CC1
The “hERG current change (%, negative = inhibition) at 10uM” value of the first is higher: 12.3% for the first, -16.1% for the second.

First: CCCCCC#CCN1CCN(C23CC4CC(CC(C4)C2)C3)CC1
Second: O=C(CC1SC(=Nc2ccccc2F)N(CCN2CCOCC2)C1=O)Nc1ccc(F)cc1F (stereo not shown)
The “hERG current change (%, negative = inhibition) at 10uM” value of the first is lower: -58.6% for the first, -13.1% for the second.

Going from Cc1cc(NCC(C)C)n2ncnc2n1 to Cc1cccn2c(=O)c3cc(S(=O)(=O)c4ccccc4)c(=N)n(Cc4cccnc4)c3nc12, the “hERG current change (%, negative = inhibition) at 10uM” value falls from 14% to -66.1%.

Going from N=c1c(S(=O)(=O)c2ccc(Cl)cc2)cc2c(=O)n3ccccc3nc2n1Cc1cccnc1 to N=c1c(S(=O)(=O)c2ccccc2)cc2c(=O)n3ccccc3nc2n1Cc1cccnc1, the “hERG current change (%, negative = inhibition) at 10uM” value falls from -35.5% to -59.2%.

With N=c1c(S(=O)(=O)c2ccc(Br)cc2)cc2c(=O)n3ccccc3nc2n1Cc1ccccc1 the “hERG current change (%, negative = inhibition) at 10uM” value was 27%.
